Results from PubChem BioAssay (NCATS).
Inconclusive results are not listed. Calls of active or inactive are those of the source. The call rests on the fitted dose curve; in most records, active means well fitted curve in the direction sought with a large enough effect; inconclusive means small, poorly fitted or top-dose-only effect, or another doubt; inactive means no such curve, though single readings can be large; an effect the other way counts as inactive or inconclusive.

Tests used:
[1] = qHTS of pediatric cancer cell lines to identify multiple opportunities for drug repurposing: Primary screen for control Hh wild type fibroblast cells (AID 1347106); further: nearly all actives have a fitted effect of over 55% in size
Method in brief: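 Viability after 48 h compound treatment at 37C, 500-1,000 cells/well, read as ATP luminescence with CellTiter-Glo. Primary screens used 11-point (MIPE, 0.78 nM-46 µM) or 8-point (NPC, 0.59 nM-46 µM) final concentrations; follow-up screens used 11-point dilutions.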

[2] = qHTS of pediatric cancer cell lines to identify multiple opportunities for drug repurposing: Primary screen for Rh30 cells (AID 1347107); further: nearly all actives have a fitted effect of over 75% in size
Method in brief: (§1)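 Cells (500-1,000/well) in growth media were settled 5 h at 37 degrees C, then given compounds for 48 h. Viability was read as CellTiter-Glo luminescence. Primary runs used MIPE at 11 points (0.78 nM-46 µM) and NPC at 8 points (0.59 nM-46 µM); follow-ups used 11 points.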

[3] = qHTS of pediatric cancer cell lines to identify multiple opportunities for drug repurposing: Primary screen for Rh41 cells (AID 1347108); further: nearly all actives have a fitted effect of over 70% in size
Method in brief: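 CRCs from 8- or 11-point titrations (lowest final 0.59 nM NPC, 0.78 nM MIPE). Cell viability: CellTiter-Glo after 48 h incubation, 15 min room-temperature development, luminescence imaging.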

[4] = qHTS of pediatric cancer cell lines to identify multiple opportunities for drug repurposing: Confirmatory screen for NB1643 cells (AID 1347109); further: nearly all actives have a fitted effect of over 45% in size
Method in brief: as §1

[5] = qHTS of pediatric cancer cell lines to identify multiple opportunities for drug repurposing: Confirmatory screen for A673 cells (AID 1347110);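 further: cells exposed to compound for 48 h before the viability read; nearly all actives have a fitted effect of over 65% in size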
Method in brief: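 Concentration-response curves came straight from titrations: 11 points (0.78 nM to 46 µM) for MIPE and several concentrations (0.59 nM to 46 µM) for NPC in primary, 11 points in follow-up. Readout: ATP luminescence at 48 h.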

[6] = qHTS of pediatric cancer cell lines to identify multiple opportunities for drug repurposing: Confirmatory screen for SK-N-MC cells (AID 1347111);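 further: cells exposed to compound for 48 h before the readout; nearly all actives have a fitted effect of over 70% in size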
Method in brief: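 Metabolically active cells were quantified by ATP-dependent luminescence (CellTiter-Glo, 15 min at room temperature) following 48 h treatment. Cells had been plated at 500-1,000 per well and settled for 5 h beforehand.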

[7] = qHTS of pediatric cancer cell lines to identify multiple opportunities for drug repurposing: Confirmatory screen for BT-12 cells (AID 1347112); further: nearly all actives have a fitted effect of over 55% in size
Method in brief: as §1

[8] = qHTS of pediatric cancer cell lines to identify multiple opportunities for drug repurposing: Confirmatory screen for DAOY cells (AID 1347114); further: nearly all actives have a fitted effect of over 65% in size
Method in brief: (§2)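 Viability measured as metabolically active cells via CellTiter-Glo luminescence following 48 hours of compound exposure, 11-point dilutions in confirmatory testing. 500-1,000 cells/well plated 5 hours before dosing; controls were DMSO and 2.3 µM bortezomib.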

[9] = qHTS of pediatric cancer cell lines to identify multiple opportunities for drug repurposing: Confirmatory screen for NB-EBc1 cells (AID 1347115);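 further: cells exposed to compound for 48 h before the viability read; nearly all actives have a fitted effect of over 45% in size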
Method in brief: as §1

[10] = qHTS of pediatric cancer cell lines to identify multiple opportunities for drug repurposing: Confirmatory screen for SJ-GBM2 cells (AID 1347116); further: nearly all actives have a fitted effect of over 60% in size
Method in brief: as §2

[11] = qHTS of pediatric cancer cell lines to identify multiple opportunities for drug repurposing: Confirmatory screen for BT-37 cells (AID 1347117); further: nearly all actives have a fitted effect of over 55% in size
Method in brief: as §1

[12] = qHTS of pediatric cancer cell lines to identify multiple opportunities for drug repurposing: Confirmatory screen for TC32 cells (AID 1347118);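 further: cells exposed to compound for 48 h before the read; nearly all actives have a fitted effect of over 65% in size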
Method in brief: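 TC32 cells, 500-1,000/well in growth medium, compound-treated 48 h at 37 °C; viability from CellTiter-Glo luminescence. Primary screen: MIPE 11-point (0.78 nM–46 µM final), NPC 8-point (0.59 nM–46 µM final); confirmatory at 11-point dilutions.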

[13] = qHTS of pediatric cancer cell lines to identify multiple opportunities for drug repurposing: Confirmatory screen for MG 63 (6-TG R) cells (AID 1347119); further: nearly all actives have a fitted effect of over 55% in size
Method in brief: as §1

[14] = qHTS of pediatric cancer cell lines to identify multiple opportunities for drug repurposing: Confirmatory screen for control Hh wild type fibroblast cells (AID 1347121); further: nearly all actives have a fitted effect of over 70% in size
Method in brief: as §1

[15] = qHTS of pediatric cancer cell lines to identify multiple opportunities for drug repurposing: Confirmatory screen for U-2 OS cells (AID 1347122); further: nearly all actives have a fitted effect of over 65% in size
Method in brief: as §1

[16] = qHTS of pediatric cancer cell lines to identify multiple opportunities for drug repurposing: Confirmatory screen for Rh41 cells (AID 1347123);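 further: 48 h compound exposure; nearly all actives have a fitted effect of over 60% in size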
Method in brief: as §1

[17] = qHTS of pediatric cancer cell lines to identify multiple opportunities for drug repurposing: Confirmatory screen for Rh18 cells (AID 1347125); further: nearly all actives have a fitted effect of over 55% in size
Method in brief: as §1

[18] = qHTS of pediatric cancer cell lines to identify multiple opportunities for drug repurposing: Confirmatory screen for Rh30 cells (AID 1347126); further: nearly all actives have a fitted effect of over 55% in size
Method in brief: as §1

[19] = qHTS of pediatric cancer cell lines to identify multiple opportunities for drug repurposing: Confirmatory screen for LAN-5 cells (AID 1347113); further: nearly all actives have a fitted effect of over 65% in size
Method in brief: as §1

Measured: Potency
Potency means the concentration at half of the fitted maximal effect.

CC(=O)OCCN1C(=O)c2c(C)nc3ccc(S(=O)(=O)N4CCOCC4)cc3c2C1=O
inactive: [1] | [2] | [3]

Cc1cn2cc(C(=O)N(C)CCO)cc(N[C@@H]3CCOc4cccc(C)c43)c2n1
inactive: [1] | [2] | [3]

CN(C)c1nc(Cc2ccc(NC(=O)c3ccc4ccccc4c3)cc2)nc(Cl)c1CC(=O)O
inactive: [1] | [2] | [3]

CCCCCCCCCC(=O)N[C@@H](Cc1c[nH]c2ccccc12)C(=O)N[C@H](CC(N)=O)C(=O)N[C@@H](CC(=O)O)C(=O)N[C@@H]1C(=O)NCC(=O)N[C@@H](CCCN)C(=O)N[C@@H](CC(=O)O)C(=O)N[C@H](C)C(=O)N[C@@H](CC(=O)O)C(=O)NCC(=O)N[C@H](CO)C(=O)N[C@@H]([C@@H](C)CC(=O)O)C(=O)N[C@@H](CC(=O)c2ccccc2N)C(=O)O[C@@H]1C
inactive: [1] | [2] | [3]

CC1COC2(CCN(c3nc(=O)c4cc(C(F)(F)F)cc([N+](=O)[O-])c4s3)CC2)O1 (stereo not given)
inactive: [1] | [2] | [3]

CC(C)(O)CCc1ccc(OCc2cc(-c3cccc(OC(F)F)c3)c3ncccc3c2)cc1
inactive: [1] | [2] | [3]

C[C@@]12O[C@@H](C[C@]1(O)CO)n1c3ccccc3c3c4c(c5c6ccccc6n2c5c31)CNC4=O
inactive: [2]
active: [1] 23.5 µM | [3] 7.43 µM | [4] 1.85 µM | [5] 1.04 µM | [6] 0.261 µM | [7] 14.7 µM | [8] 9.27 µM | [9] 5.85 µM | [10] 18.5 µM | [11] 2.93 µM | [12] 0.657 µM | [13] 1.47 µM | [14] 18.5 µM | [15] 0.737 µM | [16] 8.27 µM | [17] 3.69 µM | [18] 2.33 µM

Cc1nc2ccc(CN(C)c3ccc(C(=O)N[C@@H](CCC(=O)O)C(=O)O)s3)cc2c(=O)[nH]1
active: [5] 0.0827 µM | [6] 0.0185 µM | [12] 0.0522 µM
not listed: [9] | [10] | [11] | [13] | [14] | [18]
inactive: all other assays above

Nc1ncnc2c1c(-c1cnc3[nH]ccc3c1)nn2C1CCCC1
active: [1] 1.32 µM | [2] 2.09 µM | [3] 0.935 µM | [4] 8.27 µM | [5] 3.69 µM | [6] 1.65 µM | [7] 3.69 µM | [19] 1.47 µM | [10] 2.33 µM | [11] 2.33 µM | [12] 1.47 µM | [13] 0.414 µM | [17] 2.93 µM | [18] 0.585 µM

CNC(=O)c1ccc(N2C(=S)N(c3cnc(C#N)c(C(F)(F)F)c3)C(=O)C23CCC3)cc1F
active: [1] 3.72 µM | [2] 1.66 µM | [3] 1.48 µM
not listed: [17]
inactive: all other assays above

COc1ccc2c(OCc3nnc4ccc(-c5ccccc5)nn34)ccnc2c1
inactive: [1] | [2]

C1Cc2[nH]nc(-c3nn[nH]n3)c2C1
inactive: [1] | [2] | [3]

C=CC(=O)Nc1cc2c(Nc3ccc(F)c(Cl)c3)ncnc2cc1OCCCN1CCOCC1
inactive: [1]
active: [2] 18.7 µM | [3] 18.7 µM

COc1cc2c(cc1-c1c(C)noc1C)ncc1[nH]c(=O)n([C@H](C)c3ccccn3)c12
active: [1] 16.6 µM | [2] 23.5 µM | [3] 9.35 µM

CC(O)C1C(=O)N2C(C(=O)O)=C(SC3CNC(C(=O)N(C)C)C3)C(C)C12 (stereo not given)
inactive: [1] | [2] | [3]

OCc1ccc(-c2ccc(-c3ccc(CO)s3)o2)s1
active: [2] 16.6 µM | [3] 7.43 µM
inactive: [1]

CC(C)c1ccc(Cn2ccc3c4c(N)nc(NC5CC5)nc4ccc32)cc1
active: [2] 18.7 µM | [3] 3.72 µM
inactive: [1]

COc1ccc2c(c1)CC[C@@H](CN(C)CC(=O)O)[C@H]2c1ccccc1
inactive: [1] | [2]
active: [3] 5.9 µM

O=c1[nH]c(=O)n(C2CCCO2)cc1F (stereo not given)
inactive: [1] | [2] | [3]

O=C(C=Cc1c(C(=O)O)[nH]c2cc(Cl)cc(Cl)c12)Nc1ccccc1
inactive: [1] | [2] | [3]

CCCn1c(=O)c2[nH]c(-c3cnn(Cc4cccc(C(F)(F)F)c4)c3)nc2n(CC)c1=O
inactive: [1] | [2] | [3]

CC(=O)SC[C@@H](C)C(=O)N1CCC[C@H]1C(=O)N[C@@H](Cc1ccccc1)C(=O)O
inactive: [1] | [2] | [3]

Nc1ccc(C(=O)c2cc3c(ccc4ccccc43)[nH]2)cc1
active: [3] 4.69 µM
inactive: [1] | [2]

CCCNC(=O)Nc1ccc(Oc2ncnc3cc(OC)c(OC)cc23)cc1Cl
inactive: [1] | [2] | [3]

Cc1cn(-c2cc(NC(=O)c3ccc(C)c(Nc4nccc(-c5cccnc5)n4)c3)cc(C(F)(F)F)c2)cn1
active: [4] 18.5 µM | [5] 20.8 µM | [19] 18.5 µM | [11] 16.5 µM | [16] 11.7 µM | [18] 20.8 µM
inactive: [1] | [2] | [3] | [6] | [7] | [9] | [14]
